Compounds without any hit were thinned out: in the full panel of roughly 79,000, 15% have a hit. Active and inactive are the calls of the source. Cut-off read from the data, not from the text of the source: active = growth inhibition above about 70%; inactive = the rest.
Tests used:
[1] = NCI Yeast Anticancer Drug Screen. Data for the rad52 strain (AID 147);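 note: 0% = growth of vehicle-treated control cultures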; settings: S. cerevisiae rad52 mutant growth inhibition, stronger effect = higher value
In short: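 Read-out: growth inhibition versus vehicle-treated controls. Cells were a DNA repair-deficient yeast strain treated with compounds.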

[2] = NCI Yeast Anticancer Drug Screen. Data for the wt1 strain (AID 149);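 note: 0% = growth of vehicle-treated wt1 cultures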; settings: S. cerevisiae wt1 strain (SPY 50644) growth inhibition, stronger effect = higher value
In short: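 wt1 yeast, compound-treated; % growth inhibition vs vehicle control.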

[3] = NCI Yeast Anticancer Drug Screen. Data for the rad50EPP+ strain (AID 151);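 note: 0% = growth of vehicle-treated control cultures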; settings: S. cerevisiae rad50 mutant strain, stronger effect = higher value
In short: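 Growth inhibition read against vehicle controls in rad50EPP+ yeast, a strain altered in DNA damage repair, after compound exposure.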

[4] = NCI Yeast Anticancer Drug Screen. Data for the mgt1 strain (AID 153); settings: S. cerevisiae mgt1 mutant growth inhibition, stronger effect = higher value
In short: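 mgt1 yeast grown with test compound; read-out is growth inhibition versus vehicle-treated cultures.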

[5] = NCI Yeast Anticancer Drug Screen. Data for the rad50 strain (AID 155);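 note: 0% = growth of vehicle-only cultures of the same strain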; settings: S. cerevisiae rad50 strain growth inhibition, stronger effect = higher value
In short: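 Genetically altered yeast (DNA repair pathway); compound treatment; growth inhibition vs vehicle ctrl.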

[6] = NCI Yeast Anticancer Drug Screen. Data for the mec2-1 strain (AID 157); settings: S. cerevisiae mec2-1 strain, stronger effect = higher value
In short: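 Yeast mec2-1 mutant treated with compound. Readout: growth inhibition vs vehicle controls.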

[7] = NCI Yeast Anticancer Drug Screen. Data for the sgs1 mgt1 strain (AID 161);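 note: 0% = growth of cultures given vehicle only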; settings: S. cerevisiae sgs1 mgt1 strain, stronger effect = higher value
In short: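 Genetically altered yeast, compound exposure, growth inhibition relative to vehicle.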

[8] = NCI Yeast Anticancer Drug Screen. Data for the CLN2oe strain (AID 163);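 note: 0% = growth of vehicle-only control cultures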; settings: S. cerevisiae CLN2oe strain, stronger effect = higher value
In short: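 Read-out: yeast growth inhibition, expressed relative to vehicle-only controls. The strain bears an engineered cell-cycle alteration.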

[9] = NCI Yeast Anticancer Drug Screen. Data for the cln2 rad14 strain (AID 165);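 note: 0% = growth equal to vehicle treated cultures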; settings: S. cerevisiae cln2 rad14 strain, stronger effect = higher value
In short: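 cln2 rad14 yeast strain; compound exposure; growth inhibition read vs vehicle controls.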

[10] = NCI Yeast Anticancer Drug Screen. Data for the bub3 strain (AID 167); settings: S. cerevisiae bub3 mutant strain, stronger effect = higher value
In short: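 Yeast carrying a defined mutation is treated with each compound, and growth is compared with that of vehicle-exposed cells to give inhibition.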

[11] = NCI Yeast Anticancer Drug Screen. Data for the wt2 strain (AID 169);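 note: 0% = growth of vehicle-treated yeast cultures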; settings: S. cerevisiae wt2 strain growth inhibition, stronger effect = higher value
In short: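 Read-out: growth inhibition versus vehicle-treated control cultures after compound exposure of the yeast strain.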

[12] = NCI Yeast Anticancer Drug Screen. Data for the mlh1 strain (AID 171);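 note: 0% = growth of vehicle-treated control cultures of the same strain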; settings: S. cerevisiae mlh1 strain growth inhibition, stronger effect = higher value
In short: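 Read-out: growth inhibition versus vehicle controls. Strain: engineered yeast with a defined DNA repair or cell cycle defect, compound-treated.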

[13] = NCI Yeast Anticancer Drug Screen. Data for the sgs1 strain (AID 173);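 note: 0% = growth of vehicle-only control cultures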; settings: S. cerevisiae sgs1 mutant, stronger effect = higher value
In short: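 Read-out: yeast growth inhibition relative to vehicle controls, following compound exposure of a strain with a defined DNA repair/cell cycle alteration.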

[14] = NCI Yeast Anticancer Drug Screen. Data for the mlh1 rad18 strain (AID 175); settings: S. cerevisiae mlh1 rad18 strain growth inhibition, stronger effect = higher value
In short: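 Yeast w/ defined DNA-repair lesions; compound exposure; growth vs vehicle controls → % inhibition.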

[15] = NCI Yeast Anticancer Drug Screen. Data for the rad18 strain (AID 177); settings: S. cerevisiae rad18 mutant growth inhibition, stronger effect = higher value
In short: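 Readout: growth inhibition vs vehicle controls. Cells: genetically altered yeast strain, DNA repair defect.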

[16] = at 5.0 µM (retest, dose inferred, filed as 0.5)
[17] = at 50.0 µM (retest, dose inferred, filed as 5.0)

Measured: growth inhibition

c1cc(-c2sc(-c3ccncc3)c(-c3ccncc3)c2-c2ccncc2)ccn1
inactive: [1]; at 1.2 µM 4% | [1]; at 3.7 µM 17% | [1]; at 11.0 µM 63% | [2]; at 1.2 µM 2% | [2]; at 3.7 µM -1% | [2]; at 11.0 µM 0% | [2]; at 33.0 µM 12% | [2]; at 100.0 µM 58% | [3]; at 1.2 µM 5% | [3]; at 3.7 µM 18% | [3]; at 11.0 µM 34% | [3]; at 33.0 µM 68% | [4]; at 1.2 µM 0% | [4]; at 3.7 µM 2% | [4]; at 11.0 µM 2% | [4]; at 33.0 µM 25% | [5]; at 1.2 µM 10% | [5]; at 3.7 µM 19% | [5]; [16] 12% | [5]; at 11.0 µM 69% | [6]; at 1.2 µM 3% | [6]; at 3.7 µM 3% | [6]; [16] -5% | [6]; at 11.0 µM 11% | [6]; at 33.0 µM 46% | [6]; [17] 0% | [6]; at 50.0 µM 21.1% | [7]; [16] -5% | [7]; [17] 50% | [7]; at 50.0 µM 46.8% | [8]; at 1.2 µM -7% | [8]; at 3.7 µM 1% | [8]; at 11.0 µM -1% | [8]; at 33.0 µM 25% | [9]; [16] -48% | [9]; [17] 5% | [9]; at 50.0 µM 45.6% | [10]; at 1.2 µM 1% | [10]; at 3.7 µM 7% | [10]; [16] -12% | [10]; at 11.0 µM 25% | [10]; at 33.0 µM 54% | [10]; [17] 18% | [10]; at 50.0 µM 51.1% | [11]; at 1.2 µM 0% | [11]; at 3.7 µM 0% | [11]; at 11.0 µM 0% | [11]; at 33.0 µM 17% | [12]; at 1.2 µM 7% | [12]; at 3.7 µM 4% | [12]; at 11.0 µM 7% | [12]; at 33.0 µM 16% | [13]; at 1.2 µM 3% | [13]; at 3.7 µM 7% | [13]; at 11.0 µM 15% | [13]; at 33.0 µM 42% | [14]; [16] 2% | [14]; [17] 46% | [15]; at 1.2 µM 10% | [15]; at 3.7 µM -1% | [15]; at 11.0 µM 6% | [15]; at 33.0 µM 23%
active: [1]; at 33.0 µM 91% | [1]; at 100.0 µM 97% | [3]; at 100.0 µM 82% | [4]; at 100.0 µM 87% | [5]; at 33.0 µM 90% | [5]; [17] 81% | [5]; at 50.0 µM 96.3% | [5]; at 100.0 µM 96% | [6]; at 100.0 µM 93% | [8]; at 100.0 µM 89% | [10]; at 100.0 µM 89% | [11]; at 100.0 µM 79% | [12]; at 100.0 µM 92% | [13]; at 100.0 µM 77% | [14]; at 50.0 µM 79.7% | [15]; at 100.0 µM 86%

From PubChem BioAssay (NCI)
